In PubChem BioAssay (NCATS):
Records with an inconclusive call do not appear. Active and inactive are the calls of the source. Unless noted, the call rests on the fitted dose curve; in most records, active means well fitted curve in the direction sought with a large enough effect; inconclusive means small, poorly fitted or top-dose-only effect, or another doubt; inactive means no such curve, though single readings can be large; an effect the other way counts as inactive or inconclusive.

Assays:
[1] = biological target: Guanine nucleotide-binding protein G(i) subunit alpha-1 (Homo sapiens) (UniProt P63096); assay: qHTS Assay for Inhibitors of RGS12 GoLoco Motif Activity (Green Fluorophore) (AID 879);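 further: negative values mean loss of peptide binding seen as reduced polarization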
Method in brief: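 Fluorescence polarization assay: 50 nM Gαi1 with 10 nM FITC-labeled RGS12 GoLoco peptide in 10 mM Tris pH 7.5, 150 mM NaCl, 0.1 mM GDP, 0.05% NP40, 10 min at room temperature with compound.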

[2] = biological target: Beta-2 adrenergic receptor (Homo sapiens) (UniProt P07550); assay: qHTS validation assay of beta-arrestin-biased ligands of beta2-adrenergic receptor (AID 485366)
Method in brief: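 Tango cells (recombinant beta2-AR with recombinant beta-arrestin; recruitment releases tTA driving luciferase) were treated with compounds titrated up to 46 microM for 18 hr at 37 degrees C. Luminescence gave %Activity, and concentration-response curves were curve-classified.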

[3] = biological target: Thioredoxin reductase 1, cytoplasmic (Rattus norvegicus) (UniProt O89049); assay: qHTS Assay for Substrates of Mammalian Selenoprotein Thioredoxin Reductase 1 (TrxR1) (AID 488772);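 further: NADPH fluorescence in the first read after selenite addition and not the 8 min delta; series mostly up to about 57 µM; a drop in NADPH fluorescence below the no-compound background marks a TrxR1 substrate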
Method in brief: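 Quantitative HTS in Tris-HCl buffer at pH 7.5 with EDTA and Tween-20, using rat TrxR1, 400 uM NADPH and 400 uM selenite (final). A fall in initial NADPH fluorescence relative to background marked substrate behaviour.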

[4] = biological target: Thioredoxin reductase 1, cytoplasmic (Rattus norvegicus) (UniProt O89049); assay: qHTS Assay for Inhibitors of Mammalian Selenoprotein Thioredoxin Reductase 1 (TrxR1) (AID 488773);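 further: drop in NADPH fluorescence over an 8 min run after selenite addition; series mostly up to about 57 µM; nearly all actives have a fitted effect of over 40% in size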
Method in brief: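 Steps: enzyme (90 nM) plus NADPH (400 uM final), 5 min at ~22 deg C; compound added, 15 min; selenite (400 uM final) added; fluorescence followed for 8 min. Concentration-response curves derived from the normalized delta values.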

[5] = biological target: Flap endonuclease 1 (Homo sapiens) (UniProt P39748); assay: qHTS Validation Assay for the Inhibitors of Human Flap endonuclease 1 (FEN1) (AID 488816)
Method in brief: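 FEN1, dispensed as a 10 nM reagent, was preincubated with pin-transferred compounds for 15 min at room temperature before substrate was added (50 nM final). Plates were read at 0 and 15 min, and a four-parameter Hill equation was fitted to the concentration-response data.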

[6] = biological target: M-phase phosphoprotein 8 (Homo sapiens) (UniProt Q99549); assay: qHTS Validation Assay for Inhibitors for MPP8 Chromodomain Interactions with Methylated Histone Tails (AID 488949);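 further: AlphaScreen signal from MPP8 chromodomain bound to biotinylated H3K9me3 peptide; top concentration of the series differs between compounds; nearly all actives have a fitted effect of over 55% in size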
Method in brief: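 AlphaScreen proximity signal from streptavidin donor and Ni-chelate acceptor beads (10 ug/mL each) reported binding of MPP8 to trimethyl-K9 H3(1-18) peptide, both at 50 nM. The complex formed 30 min before a 30 min compound exposure at room temperature, in PBS pH 7.4.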

[7] = biological target: Methanococcus maripaludis chaperonin (MmCpn) (UniProt Q6LX38); assay: High-Throughput Screening for Modulators of Cytosolic Chaperonin Activity: MmCpn Primary Screen (AID 488978);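 further: 50 nM MmCpn enzyme hydrolysing 30 µM ATP at 37 °C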
Method in brief: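 ATPase activity of 50 nM MmCpn was assayed with 30 uM ATP, 10 minutes at 37C, after a 5 min compound preincubation at room temperature. ADP production was read as HTRF emission at 590 and 665 nm.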

[8] = biological target: D(1A) dopamine receptor (Homo sapiens) (UniProt P21728); assay: HTS Assay for Allosteric Agonists of the Human D1 Dopamine Receptor: Primary Screen for Agonists (AID 488981)
Method in brief: (§1)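 Tetracycline-induced HEK293 T-REx cells force-coupled to calcium signalling were incubated overnight at 30 C and dye-loaded at room temperature. Calcium flux over 180 s after compound addition flagged agonists; a further 180 s read after EC20 dopamine flagged potentiators.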

[9] = biological target: D(1A) dopamine receptor (Homo sapiens) (UniProt P21728); assay: HTS Assay for Allosteric Agonists of the Human D1 Dopamine Receptor: Primary Screen for Potentiators (AID 488982)
Method in brief: as §1

[10] = biological target: D(1A) dopamine receptor (Homo sapiens) (UniProt P21728); assay: HTS Assay for Allosteric Agonists of the Human D1 Dopamine Receptor: Primary Screen for Antagonists (AID 488983);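 further: calcium flux response to an EC80 dopamine challenge measured with no-wash dye; nearly all actives have a fitted effect of over 65% in size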
Method in brief: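 Tetracycline-induced HEK293 T-REx cells expressing force-coupled D1 were plated overnight at 30 C, dye-loaded for calcium, and read kinetically. Compounds were pinned in, then an EC80 dopamine challenge followed after 180 s to reveal antagonism.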

[11] = Validation screen for small molecules that induce genotoxicity in human embryonic kidney (HEK293T) cells expressing luciferase-tagged ELG1 (AID 493106)
Method in brief: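 HEK293T cells expressing luciferase-tagged ELG1 were exposed to compound or DMSO vehicle for 16 hr at 37 °C, 5% CO2. Genotoxic stress raises ELG1 levels, so increased luciferase signal after ONE-Glo addition and 30 min at room temperature marks hits.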

[12] = qHTS for Inhibitors of Cell Surface uPA Generation: Validation Assay (AID 493164);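 further: RAW 264.7 macrophage cells exposed to compound for 18 h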
Method in brief: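 RAW 264.7, 4000 cells/well, o/n plating; cpd 7-pt 1:5 dilution 2.45 nM–38.3 uM final; 18 h, 37 C/5% CO2; ATP-Lite, 5 s luminescence exposure.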

[13] = biological target: Peptidyl-prolyl cis-trans isomerase NIMA-interacting 1 (Homo sapiens) (UniProt Q13526); assay: qHTS Validation Assay to Find Inhibitors of Pin1 (AID 504536; active means well fitted inhibition curve with a large enough effect in the polarisation, with a control signal flat, not every such curve was filed as active; the % refers to the polarisation)
Method in brief: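 Fluorescence polarization competition: compounds (titration) displace HiFluor-488-labeled Pin1-1b peptide from Pin1 (0.3 uM final) in pH 7.5 HEPES buffer with DTT, 10 min at room temperature; %Activity normalized to no-enzyme wells, curves fitted.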

[14] = biological target: Phosphoglycerate kinase, glycosomal (Trypanosoma brucei brucei) (UniProt P07378); assay: qHTS Validation Assay to Find Inhibitors of Phosphoglycerate Kinase (AID 504547)
Method in brief: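 Substrate/PGK mix plus compound; reaction started with GAPDH (100nM final) to form 1,3-BPG; 60 min RT; Kinase-Glo Plus 10 min; luminescence. TEA 100mM pH 7.6, MgCl2 5mM, Tween-20 0.01%.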

[15] = biological target: phosphoglycerate mutase (Leishmania major) (UniProt Q4Q090); assay: qHTS Validation Assay to Find Inhibitors of Phosphoglycerate Mutase (AID 504548); further: series mostly up to about 58 µM
Method in brief: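 Lm PGAM 1.25nM final; 100 mM TEA pH 7.6, 5 mM MgCl2, 0.01% Tween-20; 45 min RT; Kinase-GloPlus, 10 min; end-point luminescence. Enzyme-free wells as negative controls.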

[16] = biological target: Glutaminase kidney isoform, mitochondrial (Homo sapiens) (UniProt O94925); assay: qHTS for Inhibitors of Glutaminase (GLS): LOPAC Validation (AID 624146);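 further: glutamate product detected by oxidase and peroxidase coupled Amplex red fluorescence gain; series mostly up to about 46 µM; nearly all actives have a fitted effect of over 60% in size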
Method in brief: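 Read-out is an Amplex red fluorescence increase coupled through glutamate oxidase and HRP, measured before and after 30 min room-temperature incubation. hKGA is in 45 mM KH2PO4 (pH 8.2) with 0.02% Tween-20; glutamine added as 1mM solution.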

[17] = qHTS of Trypanosoma Brucei Inhibitors: LOPAC Validation (AID 624147)
Method in brief: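 In this concentration-response screen, enzyme-free wells defined baseline while DMSO plates tracked drift. Each reaction combined TbPYK, substrate, compound and 130 uM ADP for 45 min at room temperature. Kinase-Glo Plus luminescence gave the signal.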

[18] = biological target: Glucagon-like peptide 1 receptor (Homo sapiens) (UniProt P43220); assay: qHTS of GLP-1 Receptor Agonists: LOPAC Validation (AID 624148);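 further: higher luminescence signal means agonism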
Method in brief: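 HEK293 cells stably co-expressing a cAMP-responsive luciferase reporter and a hypersensitive GLP-1R were plated 12 h at 37 °C and exposed to compounds for 4-6 hr at 37 °C, 5% CO2. Luminescence was read 12 min after adding detection reagent.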

[19] = qHTS of Nrf2 Activators: LOPAC Validation (AID 624149)
Method in brief: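 AREc32 cells carrying an ARE-driven firefly luciferase were grown overnight in OPTI-MEM with 5% FBS, then exposed to compounds for 24 hr at 37 deg C. Luciferase signal was read after 30 min with Steady-Glo at RT.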

[20] = HTS Assay for Allosteric Antagonists of the Human D2 Dopamine Receptor: Hit Validation in HTRF (AID 624455);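 further: stable D1 dopamine receptor cell line scored for blocking the D1 response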
Method in brief: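 Hits were examined in an HTRF assay using cells stably expressing the D1 dopamine receptor, scoring inhibition of the D1-mediated response. The preceding primary screen tracked calcium flux after an EC80 dopamine addition in force-coupled, inducible Hek293 Trex D2 cells.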

Measured: outcome

D(1A) dopamine receptor (Homo sapiens), sequence (P21728 whole entry, looked up): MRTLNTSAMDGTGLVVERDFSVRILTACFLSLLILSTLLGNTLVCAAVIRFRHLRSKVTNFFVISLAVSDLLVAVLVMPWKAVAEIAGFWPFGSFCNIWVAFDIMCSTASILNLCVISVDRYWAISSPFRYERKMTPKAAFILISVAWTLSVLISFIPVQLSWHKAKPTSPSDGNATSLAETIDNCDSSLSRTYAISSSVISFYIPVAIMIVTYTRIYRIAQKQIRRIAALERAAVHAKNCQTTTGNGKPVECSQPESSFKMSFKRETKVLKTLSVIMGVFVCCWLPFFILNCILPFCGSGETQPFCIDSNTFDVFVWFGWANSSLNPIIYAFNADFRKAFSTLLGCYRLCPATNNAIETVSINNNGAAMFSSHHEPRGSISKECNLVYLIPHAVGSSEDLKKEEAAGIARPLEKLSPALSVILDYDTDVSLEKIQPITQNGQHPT
Thioredoxin reductase 1, cytoplasmic (Rattus norvegicus), sequence (O89049 whole entry, looked up): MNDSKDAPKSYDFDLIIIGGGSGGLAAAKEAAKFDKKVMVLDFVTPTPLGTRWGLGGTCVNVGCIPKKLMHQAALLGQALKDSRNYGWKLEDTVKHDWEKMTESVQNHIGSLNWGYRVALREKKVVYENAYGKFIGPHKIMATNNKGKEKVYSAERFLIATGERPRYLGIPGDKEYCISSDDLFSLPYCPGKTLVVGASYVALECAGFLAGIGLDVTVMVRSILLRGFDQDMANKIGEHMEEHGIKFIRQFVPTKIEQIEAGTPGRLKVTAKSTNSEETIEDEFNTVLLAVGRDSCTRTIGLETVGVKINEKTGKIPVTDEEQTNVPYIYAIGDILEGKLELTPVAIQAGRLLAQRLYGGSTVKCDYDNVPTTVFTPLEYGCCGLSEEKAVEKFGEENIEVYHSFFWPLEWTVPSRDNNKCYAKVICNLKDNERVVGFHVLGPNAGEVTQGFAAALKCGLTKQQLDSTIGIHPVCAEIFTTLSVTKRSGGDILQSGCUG
M-phase phosphoprotein 8 (Homo sapiens), sequence (Q99549 whole entry, looked up): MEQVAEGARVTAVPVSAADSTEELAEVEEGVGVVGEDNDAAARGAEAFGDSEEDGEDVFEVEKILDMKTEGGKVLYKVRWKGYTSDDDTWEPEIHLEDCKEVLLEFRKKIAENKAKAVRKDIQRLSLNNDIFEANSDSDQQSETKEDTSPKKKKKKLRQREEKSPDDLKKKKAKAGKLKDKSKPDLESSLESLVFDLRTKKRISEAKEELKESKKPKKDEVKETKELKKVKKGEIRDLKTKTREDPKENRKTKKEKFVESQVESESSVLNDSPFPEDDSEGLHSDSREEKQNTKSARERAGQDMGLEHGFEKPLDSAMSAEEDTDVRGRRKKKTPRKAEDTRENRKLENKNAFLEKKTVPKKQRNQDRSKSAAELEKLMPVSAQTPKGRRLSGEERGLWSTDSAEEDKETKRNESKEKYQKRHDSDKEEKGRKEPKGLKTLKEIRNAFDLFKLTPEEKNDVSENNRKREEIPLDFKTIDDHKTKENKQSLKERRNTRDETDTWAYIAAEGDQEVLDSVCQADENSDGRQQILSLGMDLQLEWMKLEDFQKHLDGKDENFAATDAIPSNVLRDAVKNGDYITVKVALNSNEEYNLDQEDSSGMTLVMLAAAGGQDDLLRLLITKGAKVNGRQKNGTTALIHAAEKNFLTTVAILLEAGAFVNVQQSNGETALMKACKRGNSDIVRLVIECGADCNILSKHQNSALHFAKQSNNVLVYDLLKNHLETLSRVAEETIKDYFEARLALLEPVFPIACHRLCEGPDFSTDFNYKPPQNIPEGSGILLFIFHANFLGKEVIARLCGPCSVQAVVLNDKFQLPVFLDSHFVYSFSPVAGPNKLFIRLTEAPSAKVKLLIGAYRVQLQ
Flap endonuclease 1 (Homo sapiens), sequence (P39748 whole entry, looked up): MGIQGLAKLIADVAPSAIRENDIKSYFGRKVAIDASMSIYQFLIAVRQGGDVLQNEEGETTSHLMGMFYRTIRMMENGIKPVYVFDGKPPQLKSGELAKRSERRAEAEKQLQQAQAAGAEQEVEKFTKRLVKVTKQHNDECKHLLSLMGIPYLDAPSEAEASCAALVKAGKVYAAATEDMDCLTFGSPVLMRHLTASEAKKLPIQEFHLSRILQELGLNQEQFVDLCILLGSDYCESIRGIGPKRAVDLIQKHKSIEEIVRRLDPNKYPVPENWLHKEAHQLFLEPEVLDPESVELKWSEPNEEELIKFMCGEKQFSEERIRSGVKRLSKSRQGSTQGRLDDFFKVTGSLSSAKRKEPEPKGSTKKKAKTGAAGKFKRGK
phosphoglycerate mutase (Leishmania major), sequence (Q4Q090 1-553): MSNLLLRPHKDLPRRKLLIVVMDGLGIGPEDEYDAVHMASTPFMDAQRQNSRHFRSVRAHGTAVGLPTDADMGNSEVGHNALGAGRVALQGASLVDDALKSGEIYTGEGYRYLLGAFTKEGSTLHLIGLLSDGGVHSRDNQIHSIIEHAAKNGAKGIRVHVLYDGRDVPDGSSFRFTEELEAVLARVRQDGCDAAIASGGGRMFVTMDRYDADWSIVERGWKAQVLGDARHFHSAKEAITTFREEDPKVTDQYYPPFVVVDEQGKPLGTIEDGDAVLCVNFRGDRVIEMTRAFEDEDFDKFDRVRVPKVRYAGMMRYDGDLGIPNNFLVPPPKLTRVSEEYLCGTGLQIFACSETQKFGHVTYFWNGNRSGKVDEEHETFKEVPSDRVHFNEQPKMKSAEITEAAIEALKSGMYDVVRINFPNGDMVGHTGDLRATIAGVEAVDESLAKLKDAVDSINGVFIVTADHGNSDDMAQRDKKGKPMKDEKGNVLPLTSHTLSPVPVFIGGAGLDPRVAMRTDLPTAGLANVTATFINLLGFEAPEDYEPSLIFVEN
Methanococcus maripaludis chaperonin (MmCpn), sequence (Q6LX38 1-543): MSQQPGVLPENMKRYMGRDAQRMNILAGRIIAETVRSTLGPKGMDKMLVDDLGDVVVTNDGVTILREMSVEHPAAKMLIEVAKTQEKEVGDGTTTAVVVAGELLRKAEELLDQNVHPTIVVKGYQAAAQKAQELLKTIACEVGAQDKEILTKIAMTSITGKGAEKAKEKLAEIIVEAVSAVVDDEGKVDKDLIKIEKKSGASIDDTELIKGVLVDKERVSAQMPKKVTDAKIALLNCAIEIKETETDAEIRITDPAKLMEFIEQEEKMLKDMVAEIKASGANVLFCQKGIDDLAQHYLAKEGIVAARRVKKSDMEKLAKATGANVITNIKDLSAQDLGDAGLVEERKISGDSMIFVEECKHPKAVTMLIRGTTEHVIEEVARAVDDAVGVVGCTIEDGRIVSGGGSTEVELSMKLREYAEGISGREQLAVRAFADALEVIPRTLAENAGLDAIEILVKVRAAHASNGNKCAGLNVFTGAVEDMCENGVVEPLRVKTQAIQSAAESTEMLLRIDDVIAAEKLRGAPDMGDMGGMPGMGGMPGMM
Beta-2 adrenergic receptor (Homo sapiens), sequence (P07550 whole entry, looked up): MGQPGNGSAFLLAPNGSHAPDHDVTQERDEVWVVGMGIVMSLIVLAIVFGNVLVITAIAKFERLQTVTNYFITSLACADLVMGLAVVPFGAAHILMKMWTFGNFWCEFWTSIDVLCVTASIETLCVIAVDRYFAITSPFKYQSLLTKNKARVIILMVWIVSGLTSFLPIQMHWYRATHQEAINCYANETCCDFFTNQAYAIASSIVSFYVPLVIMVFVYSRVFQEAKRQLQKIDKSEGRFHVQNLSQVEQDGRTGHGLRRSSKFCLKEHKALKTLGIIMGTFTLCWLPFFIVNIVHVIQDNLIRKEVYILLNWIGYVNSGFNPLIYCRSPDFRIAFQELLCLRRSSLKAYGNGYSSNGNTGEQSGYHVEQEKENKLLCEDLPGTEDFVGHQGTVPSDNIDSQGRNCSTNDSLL
Glucagon-like peptide 1 receptor (Homo sapiens), sequence (P43220 whole entry, looked up): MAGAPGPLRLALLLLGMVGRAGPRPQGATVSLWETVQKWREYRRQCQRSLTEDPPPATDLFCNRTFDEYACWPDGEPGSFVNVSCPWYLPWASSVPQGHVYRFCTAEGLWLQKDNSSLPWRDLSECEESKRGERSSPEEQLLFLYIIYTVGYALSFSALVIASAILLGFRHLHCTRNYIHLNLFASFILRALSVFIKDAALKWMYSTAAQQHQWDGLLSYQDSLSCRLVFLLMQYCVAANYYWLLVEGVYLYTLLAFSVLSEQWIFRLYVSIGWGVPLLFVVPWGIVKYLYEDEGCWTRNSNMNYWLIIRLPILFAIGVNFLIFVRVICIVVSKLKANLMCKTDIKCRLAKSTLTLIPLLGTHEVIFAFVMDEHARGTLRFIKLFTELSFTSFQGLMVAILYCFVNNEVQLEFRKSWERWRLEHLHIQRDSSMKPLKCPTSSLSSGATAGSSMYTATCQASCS
Peptidyl-prolyl cis-trans isomerase NIMA-interacting 1 (Homo sapiens), sequence (Q13526 whole entry, looked up): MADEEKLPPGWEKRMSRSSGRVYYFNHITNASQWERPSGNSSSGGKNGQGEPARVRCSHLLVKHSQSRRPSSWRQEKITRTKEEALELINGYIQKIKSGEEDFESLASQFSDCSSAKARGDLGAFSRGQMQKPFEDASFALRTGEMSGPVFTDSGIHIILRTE
Phosphoglycerate kinase, glycosomal (Trypanosoma brucei brucei), sequence (P07378 whole entry, looked up): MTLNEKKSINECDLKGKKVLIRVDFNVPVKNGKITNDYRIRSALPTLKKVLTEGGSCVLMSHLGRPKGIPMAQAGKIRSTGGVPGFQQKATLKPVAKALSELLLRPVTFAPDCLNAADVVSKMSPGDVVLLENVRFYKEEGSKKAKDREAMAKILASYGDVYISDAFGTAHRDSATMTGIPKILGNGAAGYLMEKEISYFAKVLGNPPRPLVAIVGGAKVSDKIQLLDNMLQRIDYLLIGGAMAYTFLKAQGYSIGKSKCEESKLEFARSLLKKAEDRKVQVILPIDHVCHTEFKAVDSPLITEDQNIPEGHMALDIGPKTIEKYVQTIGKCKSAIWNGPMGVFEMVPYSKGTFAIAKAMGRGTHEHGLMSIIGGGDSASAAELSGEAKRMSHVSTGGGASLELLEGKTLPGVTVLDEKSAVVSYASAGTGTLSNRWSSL

CC[C@@H](CO)Nc1nc(NCc2ccccc2)c2ncn(C(C)C)c2n1
inactive: all assays above
